Assay results: PubChem BioAssay (EPA / NIEHS)
Active and inactive are the calls of the source. Rule for the calls: active = hit-call score of the fitted dose curve at least 0.9, where 1 is the maximum; inactive = score below 0.9.

What was measured:
Conditions in all cases: mRNA level, 48 h; actives raise or lower the signal
[1] = read-out: Insulin Like Growth Factor 1 (IGF1), IGF1 (gene 3479); assay: LTEA_HepaRG_IGF1: Life Technologies and Expression Analysis (LTEA) Assay for Insulin Like Growth Factor 1 (IGF1) using HepaRG (AID 2283506)
How it was run: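 HepaRG, plated 48 h, then switched to serum-free induction media; test chemical 8-pt half-log from 100 uM (0.5% DMSO), duplicate, 48 h. Lysis in RLT, TaqMan qRT-PCR, norm. ACTB/GAPDH/POLR2A. Bidirectional fit vs DMSO.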

[2] = read-out: Intercellular Adhesion Molecule 1 (ICAM1), ICAM1 (gene 3383); assay: LTEA_HepaRG_ICAM1: Life Technologies and Expression Analysis (LTEA) Assay for Intercellular Adhesion Molecule 1 (ICAM1) using HepaRG (AID 2283507)
How it was run: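 HepaRG, 48 h exposure, 8-pt half-log series from 100 uM, 0.5% DMSO vehicle, duplicates. Readout: TaqMan qRT-PCR mRNA, housekeeping-normalized (ACTB/GAPDH/POLR2A). Bidirectional curve fit vs DMSO baseline.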

[3] = read-out: Insulin-like growth factor-binding protein 1 (IGFBP1), IGFBP1 (gene 3484); assay: LTEA_HepaRG_IGFBP1: Life Technologies and Expression Analysis (LTEA) Assay for Insulin-like growth factor-binding protein 1 (IGFBP1) using HepaRG (AID 2283508)
How it was run: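 qRT-PCR mRNA read-out (TaqMan, Fluidigm array), normalised to three housekeeping genes; HepaRG cells, 48 h exposure, 8-pt half-log series from 100 uM, 0.5% DMSO vehicle; bidirectional curve fit vs DMSO baseline.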

[4] = read-out: Interleukin 6 (IL6), IL6 (gene 3569); assay: LTEA_HepaRG_IL6: Life Technologies and Expression Analysis (LTEA) Assay for Interleukin 6 (IL6) using HepaRG (AID 2283509)
How it was run: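 Differentiated human HepaRG cells, plated 48 h then switched to serum-free induction medium, were exposed in duplicate for 48 h to eight half-log concentrations up to 100 uM in 0.5% DMSO. IL6 mRNA measured by qRT-PCR, normalized to ACTB/GAPDH/POLR2A.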

[5] = read-out: Interleukin 6 Receptor (IL6R), IL6R (gene 3570); assay: LTEA_HepaRG_IL6R: Life Technologies and Expression Analysis (LTEA) Assay for Interleukin 6 Receptor (IL6R) using HepaRG (AID 2283510)
How it was run: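 Readout is IL6R transcript level by TaqMan qRT-PCR, normalized to three housekeeping genes and fitted bidirectionally against 0.5% DMSO controls. Human HepaRG cells received chemicals for 48 h in serum-free induction medium, highest concentration 100 uM.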

[6] = read-out: Potassium channel subfamily K member 1 (KCNK1), KCNK1 (gene 3775); assay: LTEA_HepaRG_KCNK1: Life Technologies and Expression Analysis (LTEA) Assay for Potassium channel subfamily K member 1 (KCNK1) using HepaRG (AID 2283511)
How it was run: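 Differentiated human HepaRG cells in serum-free induction medium were exposed in duplicate for 48 h to 8 half-log concentrations up to 100 uM in 0.5% DMSO. KCNK1 mRNA was measured by TaqMan qRT-PCR, normalized to ACTB, GAPDH and POLR2A, and fitted bidirectionally versus DMSO.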

[7] = read-out: Keratin 19 (KRT19), KRT19 (gene 3880); assay: LTEA_HepaRG_KRT19: Life Technologies and Expression Analysis (LTEA) Assay for Keratin 19 (KRT19) using HepaRG (AID 2283512)
How it was run: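 HepaRG, 48 h chemical exposure, 8-pt half-log CRC from 100 uM, 0.5% DMSO vehicle, duplicates. Readout: TaqMan qRT-PCR of KRT19 mRNA, housekeeping-normalized (ACTB/GAPDH/POLR2A). Bidirectional fit vs DMSO baseline.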

[8] = read-out: JUN Transcription Factor, JUN (gene 3725); assay: LTEA_HepaRG_JUN: Life Technologies and Expression Analysis (LTEA) Assay for JUN Transcription Factor using HepaRG (AID 2283513)
How it was run: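 Cells plated 48 h, medium switched to serum-free induction medium, then dosed 48 h (100 uM top, half-log dilutions, 0.5% DMSO). RNA isolated; JUN measured by qRT-PCR against three housekeeping genes; gain or loss fitted relative to DMSO.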

[9] = read-out: Lipase C (LIPC), LIPC (gene 3990); assay: LTEA_HepaRG_LIPC: Life Technologies and Expression Analysis (LTEA) Assay for Lipase C (LIPC) using HepaRG (AID 2283514)
How it was run: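 Differentiated human HepaRG cells in serum-free induction medium were exposed in duplicate for 48 h to eight concentrations (top 100 uM, half-log steps, 0.5% DMSO). LIPC mRNA was quantified by TaqMan qRT-PCR, normalized to ACTB, GAPDH and POLR2A, with bidirectional fitting versus DMSO.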

[10] = read-out: Lipoprotein lipase (LPL), LPL (gene 4023); assay: LTEA_HepaRG_LPL: Life Technologies and Expression Analysis (LTEA) Assay for Lipoprotein lipase (LPL) using HepaRG (AID 2283515)
How it was run: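 Differentiated human HepaRG cells in serum-free induction medium were exposed in duplicate for 48 h to eight half-log concentrations (top 100 uM) in 0.5% DMSO. LPL mRNA was quantified by TaqMan qRT-PCR, normalized to ACTB, GAPDH and POLR2A.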

Measured: AC50

Oc1ccc(O)cc1
inactive: [1] | [2] | [3] | [4] | [5] | [6] | [7] | [8] | [9] | [10]

O=C(N[C@@H](c1ccccc1)[C@@H]1CCCCN1)c1cccc(C(F)(F)F)c1Cl
inactive: [9]
active: [1] 17.9 µM | [2] 61.9 µM | [3] 25.3 µM | [4] 85 µM | [5] 50 µM | [6] 50 µM | [7] 12.6 µM | [8] 65 µM | [10] 84.7 µM

CCCCC(CC)COP(=O)(OCC(CC)CCCC)OCC(CC)CCCC (stereo not drawn)
inactive: [1] | [2] | [3] | [4] | [5] | [6] | [7] | [8] | [9] | [10]

CC(C)(C)c1ccccc1
inactive: [1] | [2] | [3] | [4] | [5] | [6] | [7] | [8] | [9] | [10]

CC(C)NCC(O)c1ccc(O)c(O)c1 (stereo not drawn)
inactive: [1] | [2] | [3] | [4] | [6] | [8]
active: [5] 9.92 µM | [7] 0.149 µM | [9] 0.227 µM | [10] 0.319 µM

CC(=O)[C@@]1(O)CC[C@H]2[C@@H]3CCC4=CC(=O)CC[C@]4(C)[C@H]3CC[C@@]21C
inactive: [1] | [2] | [3] | [4] | [5] | [6] | [7] | [8] | [9] | [10]

O=C1OC(c2ccc(O)cc2)(c2ccc(O)cc2)c2ccccc21
inactive: [1] | [2] | [3] | [4] | [6] | [7]
active: [5] 50 µM | [9] 77.4 µM | [10] 72.5 µM

CCCCCCCCCC[N+](C)(C)[O-]
inactive: [1] | [2] | [3] | [4] | [5] | [6] | [7] | [8] | [9] | [10]

Cc1cn([C@H]2C=C[C@@H](CO)O2)c(=O)[nH]c1=O
inactive: [1] | [2] | [3] | [4] | [5] | [6] | [7] | [8] | [9] | [10]

OCC(CO)n1cnc(-c2ccc(F)cc2)c1-c1ccnc(Oc2ccccc2)n1
inactive: [1] | [2] | [3] | [4] | [5] | [6] | [7] | [8] | [9] | [10]

O=C(O)c1[nH]n(-c2ccc(S(=O)(=O)O)cc2)c(=O)c1N=Nc1ccc(S(=O)(=O)O)cc1
inactive: [1] | [2] | [3] | [4] | [5] | [6] | [7] | [9] | [10]

CCCCCCC(C=O)=Cc1ccccc1
inactive: [1] | [2] | [3] | [4] | [5] | [6] | [7] | [8] | [9] | [10]

S=c1[nH]c2ccccc2s1
inactive: [1] | [2] | [3] | [4] | [5] | [6] | [7] | [8] | [9] | [10]

CC(=O)OC1CC(C)OC(C)O1 (stereo not drawn)
inactive: [1] | [2] | [3] | [4] | [5] | [6] | [7] | [8] | [9] | [10]

COc1ccc(OC(F)(F)F)cc1CN[C@H]1CCCN[C@H]1c1ccccc1
inactive: [1] | [5] | [7] | [9]
active: [2] 75.7 µM | [3] 71.7 µM | [4] 82.9 µM | [6] 79.1 µM | [8] 78.9 µM | [10] 82.9 µM

CCOCCOCCO
inactive: [1] | [2] | [3] | [4] | [5] | [6] | [7] | [8] | [9] | [10]

COC(=O)CCC(=O)OC
inactive: [1] | [2] | [3] | [4] | [5] | [6] | [7] | [8] | [9] | [10]

O=C1NC(=O)C(c2ccccc2)(c2ccccc2)N1
inactive: [1] | [2] | [3] | [4] | [5] | [6] | [7] | [8] | [9] | [10]

O=NO
inactive: [1] | [2] | [3] | [4] | [5] | [6] | [7] | [8] | [9] | [10]

O=C(NS(=O)(=O)/C=C/c1cccs1)c1ccc(F)cc1Br
active: [1] 31.1 µM
inactive: [2] | [3] | [4] | [5] | [6] | [7] | [8] | [9] | [10]
